{
  "source": "PubChem BioAssay AID1004",
  "about": "(SRMLSC, 2008)",
  "note": "A number with no mark means an inactive call.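 Rule for the calls: active = viability at 10 µM of 29.74% or lower, 3 SD below the compound median; inactive = the rest.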",
  "data": [
    {"assay": "viability of HCT116 lacking mutant beta-catenin – cell-based, DP diverse set, validation, pilot screen (AID 1004)", "settings": "HCT116 (mutant beta-catenin deleted) viability, CellTiter-Glo, 60 h; at 10 µM; stronger effect = lower value", "units": {"viability": "%"}, "values": [
      {"smiles": "NCCc1c[nH]c2ccc(O)cc12", "viability": 100},
      {"smiles": "N#Cc1nn(-c2c(Cl)cc(C(F)(F)F)cc2Cl)c(N)c1S(=O)C(F)(F)F", "note": "(centres undefined)", "viability": 92.8},
      {"smiles": "O[C@H]1[C@H](O)[C@@H](O)CN2CC[C@H](O)[C@H]12", "viability": 95.4},
      {"smiles": "OCC1CCCN2CCCCC12", "note": "(centres undefined)", "viability": 99.4},
      {"smiles": "O=C1C=CC(=O)C(Cl)=C1", "viability": 101},
      {"smiles": "CSC(=S)NCc1c[nH]c2ccccc12", "viability": 95},
      {"smiles": "C[C@H]1CCC/C=C/C2C[C@H](O)C[C@H]2[C@H](O)/C=C/C(=O)O1", "note": "(some centres undefined)", "viability": 40.4},
      {"smiles": "COC[C@H]1OC(=O)c2coc3c2[C@@]1(C)C1=C(C3=O)C2CCC(=O)[C@@]2(C)C[C@H]1OC(C)=O", "note": "(some centres undefined)", "viability": 78.1},
      {"smiles": "CC1=C2[C@H]3OC(=O)[C@@H](C)[C@@H]3CC[C@@]2(C)C=CC1=O", "viability": 98},
      {"smiles": "C[C@@H]1O[C@@H](OC2CC(O)C3(CO)C4C(CCC3(O)C2)C2(O)CCC(C3=CC(=O)OC3)C2(C)C[C@H]4O)[C@H](O)[C@H](O)[C@H]1O", "note": "(some centres undefined)", "viability": 128},
      {"smiles": "C=C(C)[C@H]1CN[C@H](C(=O)O)[C@H]1CC(=O)O", "viability": 94.1},
      {"smiles": "CC(=O)O[C@H]1[C@H]2[C@@H](OC(=O)Cc3ccccc3)[C@@H](C)C[C@]2(OC(C)=O)C(=O)/C(C)=C/[C@@H]2[C@H](CC[C@@]13CO3)C2(C)C", "viability": 89.4},
      {"smiles": "CC/C(=C(\\c1ccccc1)c1ccc(OCCN(C)C)cc1)c1ccccc1", "viability": 67.6},
      {"smiles": "N#CC(C#N)=Cc1ccc([N+](=O)[O-])c(O)c1", "viability": 97.9}
    ]}
  ]
}
